Data as given in PubChem BioAssay.
Active and inactive are the calls of the source. How the calls were made is not given here.

Tests used:
[1] = system: Botulinum neurotoxin type F light chain protease (Clostridium botulinum); experiment: Clostridium botulinum type F light chain protease inhibitors, microsphere substrate cleavage, validation (AID 588459); details: multiplex microsphere protease substrate cleavage assay, flow cytometry; at 10 µM; stronger effect = higher value
[2] = target: Botulinum neurotoxin type A (Clostridium botulinum) (UniProt P0DPI0); experiment: BoNT/A light chain protease inhibitors, biochemical, multiplex microsphere flow cytometry, validation set (AID 588460); details: at 10 µM, stronger effect = higher value
Sequence of Botulinum neurotoxin type A (Clostridium botulinum) (P0DPI0 whole entry, looked up): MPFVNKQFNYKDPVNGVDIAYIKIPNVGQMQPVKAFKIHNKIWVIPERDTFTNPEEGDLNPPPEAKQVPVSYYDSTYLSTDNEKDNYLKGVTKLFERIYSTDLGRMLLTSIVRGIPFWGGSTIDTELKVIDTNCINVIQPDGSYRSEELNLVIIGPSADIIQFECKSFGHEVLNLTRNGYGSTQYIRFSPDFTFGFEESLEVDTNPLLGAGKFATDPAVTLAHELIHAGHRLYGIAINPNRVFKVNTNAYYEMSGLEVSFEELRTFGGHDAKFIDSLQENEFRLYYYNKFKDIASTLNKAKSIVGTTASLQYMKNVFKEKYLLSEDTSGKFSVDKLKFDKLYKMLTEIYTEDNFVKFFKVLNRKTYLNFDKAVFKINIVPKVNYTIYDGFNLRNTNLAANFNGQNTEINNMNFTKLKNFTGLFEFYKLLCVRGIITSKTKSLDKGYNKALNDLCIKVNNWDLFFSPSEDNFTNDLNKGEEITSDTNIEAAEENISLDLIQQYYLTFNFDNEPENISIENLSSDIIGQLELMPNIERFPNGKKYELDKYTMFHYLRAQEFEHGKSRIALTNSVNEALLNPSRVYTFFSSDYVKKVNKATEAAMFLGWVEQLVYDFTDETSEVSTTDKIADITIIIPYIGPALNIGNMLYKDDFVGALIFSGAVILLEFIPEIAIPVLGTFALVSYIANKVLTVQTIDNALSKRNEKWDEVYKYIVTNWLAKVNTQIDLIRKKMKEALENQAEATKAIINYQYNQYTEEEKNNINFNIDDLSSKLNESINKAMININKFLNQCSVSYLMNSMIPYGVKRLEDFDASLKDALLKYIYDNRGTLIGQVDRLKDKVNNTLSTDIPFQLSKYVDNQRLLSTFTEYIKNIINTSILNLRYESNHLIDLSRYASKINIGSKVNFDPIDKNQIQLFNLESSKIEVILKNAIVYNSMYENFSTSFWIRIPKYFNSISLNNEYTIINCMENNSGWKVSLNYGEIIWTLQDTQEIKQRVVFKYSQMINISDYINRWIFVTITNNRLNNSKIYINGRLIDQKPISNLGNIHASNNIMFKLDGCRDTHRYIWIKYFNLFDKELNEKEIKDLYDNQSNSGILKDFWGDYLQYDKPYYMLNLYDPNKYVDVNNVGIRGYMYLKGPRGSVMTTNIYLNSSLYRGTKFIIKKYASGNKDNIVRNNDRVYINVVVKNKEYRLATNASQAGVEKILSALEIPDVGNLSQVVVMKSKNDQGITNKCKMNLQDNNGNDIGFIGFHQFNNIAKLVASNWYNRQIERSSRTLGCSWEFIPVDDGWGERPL

[3] = target: Lethal factor (Bacillus anthracis) (UniProt P15917); experiment: Bacillus anthracis lethal factor inhibition, microsphere flow cytometry protease assay, validation at 10 µM (AID 588461); details: multiplex microsphere protease cleavage assay, stronger effect = higher value
Sequence of Lethal factor (Bacillus anthracis) (P15917 whole entry, looked up): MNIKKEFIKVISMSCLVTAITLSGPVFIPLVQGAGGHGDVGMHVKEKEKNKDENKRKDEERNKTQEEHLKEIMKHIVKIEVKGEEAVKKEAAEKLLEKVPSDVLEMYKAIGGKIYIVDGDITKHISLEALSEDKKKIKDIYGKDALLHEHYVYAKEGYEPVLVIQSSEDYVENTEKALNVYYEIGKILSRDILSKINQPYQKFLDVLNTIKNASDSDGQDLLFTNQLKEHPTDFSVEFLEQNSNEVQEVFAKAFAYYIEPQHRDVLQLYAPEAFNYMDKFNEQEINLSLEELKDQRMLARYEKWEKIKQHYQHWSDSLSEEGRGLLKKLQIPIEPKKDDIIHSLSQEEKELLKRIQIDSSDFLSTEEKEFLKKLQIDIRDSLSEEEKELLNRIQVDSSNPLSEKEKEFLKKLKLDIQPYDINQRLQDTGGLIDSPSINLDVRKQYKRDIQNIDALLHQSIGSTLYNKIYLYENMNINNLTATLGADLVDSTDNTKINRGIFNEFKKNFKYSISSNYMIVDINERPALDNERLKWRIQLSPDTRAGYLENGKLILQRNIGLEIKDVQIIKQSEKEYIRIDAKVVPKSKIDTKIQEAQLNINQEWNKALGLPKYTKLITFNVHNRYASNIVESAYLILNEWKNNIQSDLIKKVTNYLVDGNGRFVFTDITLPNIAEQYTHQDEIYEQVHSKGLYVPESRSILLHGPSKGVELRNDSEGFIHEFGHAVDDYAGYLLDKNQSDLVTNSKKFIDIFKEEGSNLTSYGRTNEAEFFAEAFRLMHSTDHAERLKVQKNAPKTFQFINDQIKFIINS

Measured: inhibition

Cc1cc(C(=O)NC(CC(C)C)C(=O)O)cc(C)c1[N+](=O)[O-] (stereo not given)
inactive: [1] -4.1% | [2] -0.3% | [3] -5.7%

CC1=NN(c2ccccc2)C(=O)C1
inactive: [1] 1.1% | [2] -3% | [3] 1.8%

O=C1c2ccccc2N2C(=O)c3ccccc3C2N1Cc1ccco1 (stereo not given)
inactive: [1] 3.3% | [2] 0.7% | [3] 2.8%

COC(=O)c1cc(COc2ccc3ccc(=O)oc3c2)c(C)o1
inactive: [1] -0.4% | [2] -1.4% | [3] 1%

CCCCC[C@H](O)/C=C/[C@@H]1[C@@H](C/C=C\CCCC(=O)O)[C@H]2CO[C@@H]1C2
inactive: [1] 0.5% | [2] -0.1% | [3] 3.3%
